The values below come from PubChem BioAssay.

“And” between values parts separate entries of the source, which are not always exact repeats. Equal values may be shown once. The source made the active and inactive calls.

Experiment [1] in a line: small molecules captured by biotinylated probe aFSTL3 – biochemical, small-molecule microarray, fluorescence 635/667, stem cell growth factor project, primary screen (AID 1064).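 Further: measures binding of the biotinylated anti-FSTL3 antibody to printed compounds.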 The conditions noted are these: higher = more signal.
Experiment [2] is described as follows: binders from COS7 lysate, DM2A8 probe, primary screen, torsin A project, cell lysate, small-molecule microarray, fluorescence 635/667 (AID 1065). The conditions noted are these: higher = more signal, COS7 lysate expressing mutant human TOR1A.
A short description of experiment [3]: small molecules captured by biotinylated probe aFGF2 – biochemical, small-molecule microarray, fluorescence 635/667, stem cell growth factor project, primary screen (AID 1067).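 Further: measures binding of biotinylated aFGF2 protein to printed compounds on slides; z-score merges feature fluorescence and signal-to-noise across triplicate slides.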 The conditions noted are these: higher = more signal.
Experiment [4] in a line: small molecules captured by biotinylated probe aFGF10 – biochemical, small-molecule microarray, fluorescence 635/667, stem cell growth factor project, primary screen (AID 1071).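 Further: score merges 667 nm spot intensity and signal to noise from triplicate slides.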 The conditions noted are these: higher = more signal.
For experiment [5], the target named is Neurogenic locus notch homolog protein 2 (Homo sapiens) (UniProt Q04721). In words: small molecules binding Notch2 protein – biochemical, small-molecule microarray, 635 nm fluorescence, stem cell growth factors, primary screen (AID 1073). The conditions noted are these: higher = more signal.
The target in experiment [6] is Pro-neuregulin-1, membrane-bound isoform (Homo sapiens) (UniProt Q02297). Description: small molecules binding neuregulin-1 protein – biochemical, small-molecule microarray, fluorescence 635/667, psychiatric disease protein project, primary screen (AID 1075).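 Further: score combines 667 nm spot fluorescence with signal to noise.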 The conditions noted are these: NRG1 binding, 635 nm fluorescence, higher = more signal.
Experiment [7] relates to Neuregulin-1 EGF-like domain. In words: small molecules binding NRG1 EGF domain – biochemical, small-molecule microarray, 635 nm fluorescence, primary screen (AID 1081).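 Further: binding of the protein to compounds printed on small-molecule microarray slides.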 The conditions noted are these: higher = more signal.
Experiment [8] in a line: FRG1 expression reporter modulators in myotubes – cell-based, C2C12 myotubes, firefly/Renilla luciferase, luminescence, FRG1 inhibition for FSHD, primary screen (AID 1084). The conditions noted are these: FRG1 promoter luciferase, higher = more signal, called active from +8 up or from −8 down.
Experiment [9] is described as follows: small molecules captured by biotinylated probe aFST – biochemical, small-molecule microarray, fluorescence 635/667, stem cell growth factor project, primary screen (AID 1086).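 Further: score merges 667 nm fluorescence with signal-to-noise of each printed compound spot.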 The conditions noted are these: higher = more signal.
Experiment [10] in a line: binders of probe aHhip on microarray, primary screen, stem cell growth factor project, biochemical, small-molecule microarray, fluorescence 635/667 (AID 1087).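 Further: score merges spot fluorescence at 667nm with spot signal to noise ratio.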 The conditions noted are these: higher = more signal.
Experiment [11] deals with PRMT1 (protein arginine N-methyltransferase 1). Description: small molecules binding arginine methyltransferase PRMT1 – biochemical, small-molecule microarray, 635 nm fluorescence, primary screen (AID 1088).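 Further: binding of Prmt1 protein to compounds spotted on small-molecule microarray slides.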 The conditions noted are these: higher = more signal.
Experiment [12] can be described thus: growth effects on S. cerevisiae YJM789 – YJM789 clinical isolate, OD600, 24 h, basal, primary screen (AID 1089).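 Further: growth of clinical yeast isolate S. cerevisiae YJM 789 seeded 1000 cells per well; test concentration not given here.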 The conditions noted are these: higher = more signal, called active from +8 up or from −8 down.
Experiment [13] can be described thus: S. pombe growth modifiers, basal conditions – strain 972, OD600, 24 h, no modulator, primary screen (AID 1090).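 Further: basal condition with compound alone and no growth modifier present; test concentration not given here.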 The conditions noted are these: S. pombe 972 growth, higher = more signal, called active from +8 up or from −8 down.
A short description of experiment [14]: budding yeast growth modifiers under rapamycin – strain BY4716, OD600, 96 h, primary screen (AID 1091). Further: test concentration not given here. The conditions noted are these: S. cerevisiae BY4716 + rapamycin, higher = more signal, called active from +8 up or from −8 down.
Experiment [15] addresses Torsin-1A-interacting protein 2 (Homo sapiens) (UniProt Q8NFQ8). In words: small molecules binding lysate-expressed LULL1 – cell lysate, human LULL1 lysate, 635/667 nm fluorescence, primary screen (AID 1092).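 Further: score merges per-feature 667 nm fluorescence with signal-to-noise.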 The conditions noted are these: small-molecule microarray, hLULL1 lysate binding, 635 nm fluorescence; higher = more signal.
Experiment [16] can be described thus: optical density change of DRC41 E. coli – strain DRC41, OD650, 24 h, E. coli filamentation project, primary screen (AID 1093).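 Further: MC1000 strain lacking acrAB efflux and sulA so SOS filamentation is blocked; test concentration not given here.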 The conditions noted are these: E. coli DRC41 growth, higher = more signal, called active from +8 up or from −8 down.
Experiment [17] in a line: probe aLefty2 binding to arrayed compounds – biochemical, biotinylated probe, 635/667 nm fluorescence, primary screen (AID 1094).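 Further: score merges spot fluorescence near 667 nm with spot signal-to-noise ratio.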 The conditions noted are these: small-molecule microarray, higher = more signal.
Experiment [18] relates to Noggin (protein binding on small-molecule microarray). Description: small molecules binding Noggin protein – biochemical, 635/667 nm fluorescence, primary screen (AID 1095).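 Further: score merges 667 nm feature fluorescence with signal to noise over triplicate slides.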 The conditions noted are these: 635 nm fluorescence, higher = more signal.
Experiment [19] concerns the target Neurogenic locus notch homolog protein 3 (Homo sapiens) (UniProt Q9UM47). Description: small molecules binding NOTCH3 protein – biochemical, 635/667 nm fluorescence, primary screen (AID 1096). The conditions noted are these: small-molecule microarray, 635 nm fluorescence, higher = more signal.
Experiment [20] can be described thus: probe aEGFR binding to arrayed compounds – biochemical, biotinylated probe, 635/667 nm fluorescence, primary screen (AID 1097).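 Further: probe is a biotinylated anti-EGFR antibody binding compounds printed on slides; score combines fluorescence near 667 nm and signal to noise of each spot.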 The conditions noted are these: small-molecule microarray, higher = more signal.

Neurogenic locus notch homolog protein 2 (Homo sapiens), sequence (Q04721 whole entry, looked up, canonical isoform): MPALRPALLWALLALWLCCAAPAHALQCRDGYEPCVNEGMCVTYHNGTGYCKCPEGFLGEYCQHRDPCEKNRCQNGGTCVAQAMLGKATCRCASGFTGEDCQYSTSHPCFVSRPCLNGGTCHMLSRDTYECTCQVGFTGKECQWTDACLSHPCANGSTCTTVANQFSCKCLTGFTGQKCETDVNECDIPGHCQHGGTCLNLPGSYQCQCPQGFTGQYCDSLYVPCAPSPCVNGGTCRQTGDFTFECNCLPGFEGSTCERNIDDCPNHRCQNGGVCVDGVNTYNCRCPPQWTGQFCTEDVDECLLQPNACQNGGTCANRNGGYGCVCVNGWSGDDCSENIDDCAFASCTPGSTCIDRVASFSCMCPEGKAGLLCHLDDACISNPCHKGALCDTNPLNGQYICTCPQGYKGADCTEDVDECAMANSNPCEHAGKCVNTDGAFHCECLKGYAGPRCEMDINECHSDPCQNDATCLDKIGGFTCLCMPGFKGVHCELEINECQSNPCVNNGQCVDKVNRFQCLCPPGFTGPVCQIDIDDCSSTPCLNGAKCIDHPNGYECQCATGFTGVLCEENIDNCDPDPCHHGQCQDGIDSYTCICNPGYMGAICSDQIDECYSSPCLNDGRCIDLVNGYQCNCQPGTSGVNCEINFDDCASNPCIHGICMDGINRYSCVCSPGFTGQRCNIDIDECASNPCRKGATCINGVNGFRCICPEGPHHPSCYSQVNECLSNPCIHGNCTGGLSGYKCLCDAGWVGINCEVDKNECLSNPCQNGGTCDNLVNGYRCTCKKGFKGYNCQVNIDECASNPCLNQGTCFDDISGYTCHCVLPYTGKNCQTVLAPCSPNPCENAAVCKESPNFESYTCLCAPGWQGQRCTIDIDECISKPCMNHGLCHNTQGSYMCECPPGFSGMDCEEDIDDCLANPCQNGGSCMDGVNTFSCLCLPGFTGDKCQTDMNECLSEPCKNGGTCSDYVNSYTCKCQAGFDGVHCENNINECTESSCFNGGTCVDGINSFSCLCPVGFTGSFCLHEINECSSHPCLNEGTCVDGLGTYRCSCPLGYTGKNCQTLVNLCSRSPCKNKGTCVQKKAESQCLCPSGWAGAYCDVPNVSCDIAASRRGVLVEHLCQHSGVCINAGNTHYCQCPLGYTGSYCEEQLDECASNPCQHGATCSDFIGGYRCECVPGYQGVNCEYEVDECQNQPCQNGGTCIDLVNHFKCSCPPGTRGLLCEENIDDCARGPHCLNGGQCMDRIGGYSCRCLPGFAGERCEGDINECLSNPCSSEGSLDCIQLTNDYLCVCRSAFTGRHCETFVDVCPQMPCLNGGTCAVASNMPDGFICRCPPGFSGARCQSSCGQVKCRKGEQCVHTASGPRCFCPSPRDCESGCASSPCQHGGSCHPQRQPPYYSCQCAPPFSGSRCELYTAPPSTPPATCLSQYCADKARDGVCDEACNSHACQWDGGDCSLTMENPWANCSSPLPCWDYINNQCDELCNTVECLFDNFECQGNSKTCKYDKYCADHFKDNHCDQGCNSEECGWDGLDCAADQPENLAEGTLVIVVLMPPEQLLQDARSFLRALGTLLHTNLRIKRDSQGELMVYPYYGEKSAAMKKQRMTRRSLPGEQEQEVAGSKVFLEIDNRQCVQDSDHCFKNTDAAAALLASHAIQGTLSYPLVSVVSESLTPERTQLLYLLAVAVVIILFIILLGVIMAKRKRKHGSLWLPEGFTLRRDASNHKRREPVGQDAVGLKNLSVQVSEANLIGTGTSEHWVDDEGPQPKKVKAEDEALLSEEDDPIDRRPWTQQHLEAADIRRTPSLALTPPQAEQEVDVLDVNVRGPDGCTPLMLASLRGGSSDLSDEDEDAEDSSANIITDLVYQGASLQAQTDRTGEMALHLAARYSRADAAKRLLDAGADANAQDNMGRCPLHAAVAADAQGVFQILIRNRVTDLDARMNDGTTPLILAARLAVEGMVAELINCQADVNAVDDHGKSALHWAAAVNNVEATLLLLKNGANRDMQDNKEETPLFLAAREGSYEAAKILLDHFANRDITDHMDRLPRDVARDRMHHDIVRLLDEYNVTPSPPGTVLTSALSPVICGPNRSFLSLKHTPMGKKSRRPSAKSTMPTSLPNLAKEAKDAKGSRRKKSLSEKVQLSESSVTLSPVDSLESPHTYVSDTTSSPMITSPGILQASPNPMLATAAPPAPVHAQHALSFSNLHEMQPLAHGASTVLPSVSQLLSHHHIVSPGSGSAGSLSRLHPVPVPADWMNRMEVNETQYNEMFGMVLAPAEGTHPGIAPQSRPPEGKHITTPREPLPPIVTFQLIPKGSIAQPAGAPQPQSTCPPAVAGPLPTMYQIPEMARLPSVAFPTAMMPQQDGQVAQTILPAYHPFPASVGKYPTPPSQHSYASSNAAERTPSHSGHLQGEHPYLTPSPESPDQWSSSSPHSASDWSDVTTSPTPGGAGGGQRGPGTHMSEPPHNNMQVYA
Pro-neuregulin-1, membrane-bound isoform (Homo sapiens), sequence (Q02297 whole entry, looked up, the tested form may be a part, canonical isoform): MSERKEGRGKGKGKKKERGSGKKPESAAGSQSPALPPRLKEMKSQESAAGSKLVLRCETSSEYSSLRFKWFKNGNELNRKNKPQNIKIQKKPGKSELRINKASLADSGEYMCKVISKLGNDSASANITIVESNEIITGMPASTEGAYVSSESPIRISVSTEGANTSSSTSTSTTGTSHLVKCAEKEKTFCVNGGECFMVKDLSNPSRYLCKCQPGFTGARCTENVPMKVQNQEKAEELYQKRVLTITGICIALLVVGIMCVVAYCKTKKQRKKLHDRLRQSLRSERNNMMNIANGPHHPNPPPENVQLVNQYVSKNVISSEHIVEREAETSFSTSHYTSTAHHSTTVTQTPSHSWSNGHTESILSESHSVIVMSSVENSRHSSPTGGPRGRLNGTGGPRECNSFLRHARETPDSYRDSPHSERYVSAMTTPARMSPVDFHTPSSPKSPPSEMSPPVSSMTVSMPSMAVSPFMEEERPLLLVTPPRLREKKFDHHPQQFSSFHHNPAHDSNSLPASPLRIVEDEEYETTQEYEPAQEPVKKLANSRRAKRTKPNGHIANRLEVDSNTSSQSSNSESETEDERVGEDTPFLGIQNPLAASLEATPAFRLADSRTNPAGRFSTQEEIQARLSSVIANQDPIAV
Torsin-1A-interacting protein 2 (Homo sapiens), sequence (Q8NFQ8 whole entry, looked up): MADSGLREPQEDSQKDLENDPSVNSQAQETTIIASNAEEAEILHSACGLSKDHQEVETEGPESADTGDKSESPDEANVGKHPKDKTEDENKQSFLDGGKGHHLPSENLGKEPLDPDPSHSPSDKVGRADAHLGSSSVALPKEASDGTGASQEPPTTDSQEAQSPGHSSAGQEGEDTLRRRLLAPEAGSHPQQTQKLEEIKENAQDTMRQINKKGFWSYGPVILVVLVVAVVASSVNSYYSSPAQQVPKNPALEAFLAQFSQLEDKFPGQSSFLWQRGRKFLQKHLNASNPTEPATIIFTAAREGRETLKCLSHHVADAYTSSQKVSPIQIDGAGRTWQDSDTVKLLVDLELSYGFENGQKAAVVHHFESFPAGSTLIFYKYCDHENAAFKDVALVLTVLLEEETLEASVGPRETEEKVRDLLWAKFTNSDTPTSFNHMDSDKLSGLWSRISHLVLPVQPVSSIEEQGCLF

In the case of `C[C@@H]1CC[C@H]2C(=O)O[C@H](CN=[N+]=[N-])CN2[C@H]1c1ccc(Br)cc1`, the composite z-score in experiment [1] was -0.0927 and -0.0564; in experiment [2], 0.622 and 0.269; in [3], -0.158 and -0.187; in [4], -0.12 and -0.336; in experiment [5], -0.321 and -0.635; in experiment [6] it was -0.198 and 0.292. Besides, the composite z-score was -0.238 and -0.279 in experiment [7]; 0.3 and -0.405 in [9]; -0.0657 and -0.0618 in [10]; 0.692 and 0.323 in [11]; 0.359 and -0.0523 in experiment [15]; -0.245 and -0.0174 in experiment [17]. Further, the composite z-score in [18] was 0.366 and 0.115; in [19] it was -0.105 and -1.06; in experiment [20], 0.0172 and -0.252. Further, the z-score in [8] is -0.492 (inactive) and -0.161 (inactive); in [12], -0.471 (inactive) and 0.113 (inactive); in [13], -16.7 (active) and -14.3 (active); in experiment [14], -2.15 (inactive) and -0.441 (inactive); in [16] it was -0.548 (inactive) and 0.433 (inactive).

Turning to `CO[C@H]1COC(=O)CC=C[C@@H](C)COC(=O)[C@@H](OCc2ccccc2)C=C[C@@H]1C`, the composite z-score in experiment [1] is -0.773; in experiment [2] it was 1.86; in experiment [3], -0.213; in experiment [4] it was -0.68; in [5], -1.02; in experiment [6], -0.212. Also, the composite z-score is 1.14 in experiment [7]; -0.28 in experiment [9]; -0.0994 in [10]; 1.47 in [11]; -0.404 in experiment [15]; -0.353 in experiment [17]. The composite z-score in experiment [18] was 2.02; in experiment [19] it was -0.294; in experiment [20], -0.135. The z-score in experiment [8] is -0.971 (inactive); in experiment [12] it was -0.744 (inactive); in [13], -1.31 (inactive); in experiment [14] it was -0.855 (inactive); in experiment [16], 0.973 (inactive).

As to `C=C[C@H](C)[C@@H](O)c1ccc(OCCO)cc1`, the composite z-score is 0.535 and 0.672 in [1]; -0.549 and -0.859 in experiment [2]; -0.215 and -0.188 in experiment [3]; -0.907 and -0.473 in [4]; -1.9 and -0.991 in experiment [5]; -0.612 and 0.783 in experiment [6]. The composite z-score is -0.0529 and 0.395 in experiment [7]; -0.552 and -0.723 in [9]; -0.204 and -0.0393 in experiment [10]; -0.269 and 0.62 in experiment [11]; -0.982 and 0.448 in [15]; -0.184 and -0.0816 in experiment [17]. For the same molecule, the composite z-score in [18] is -0.565 and -0.187; in experiment [19], -0.956 and -0.773; in [20], -0.403 and -0.216. For the same molecule, the z-score in [8] is 1.94 (inactive) and 2.3 (inactive); in [12], -0.766 (inactive) and 0.227 (inactive); in experiment [13] it was -0.467 (inactive) and -0.537 (inactive); in experiment [14] it was -0.647 (inactive) and 0.024 (inactive); in experiment [16] it was 0.158 (inactive) and -0.18 (inactive).

Take `C=CCN(CCCCC)C(=O)C1N(CCCCCCO)C(=O)C2C(C(=O)O)C3C=CC21O3` (stereo not given): the composite z-score is 1.25 and 0.679 in experiment [1]; -0.833 and -1.2 in experiment [2]; -0.2 and -0.248 in experiment [3]; -1.43 and -1.82 in [4]; -2.1 and -1.82 in experiment [5]; -0.54 and 0.234 in [6]. Further, the composite z-score was 1.07 and 1.32 in experiment [7]; -0.855 and -1.02 in [9]; -0.331 and -0.287 in experiment [10]; 0.19 and -0.725 in experiment [11]; 0.565 and 1.97 in experiment [15]; -0.126 and -0.0198 in experiment [17]. The composite z-score in [18] is -2.33 and -1.76; in [19], -0.968 and -0.32; in [20], -0.322 and -0.32. In addition, the z-score in experiment [8] is -0.0502 (inactive) and -0.095 (inactive); in [12] it was -0.657 (inactive) and -0.677 (inactive); in [13], -0.849 (inactive) and -0.744 (inactive); in [14], -0.44 (inactive) and -0.767 (inactive); in [16], -0.617 (inactive) and -0.541 (inactive).
